Results: PubChem BioAssay (NCI)
Compounds without any hit were thinned out: in the full panel of roughly 79,000, 15% have a hit. A number with no mark means an inactive call. Calls of active or inactive are those of the source. Cut-off read from the data, not from the text of the source: active = growth inhibition above about 70%; inactive = the rest.

Assay: NCI Yeast Anticancer Drug Screen. Data for the rad14 strain (AID 159);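 note: 0% = growth of vehicle-treated control cultures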
Conditions: S. cerevisiae rad14 strain growth inhibition, hits give high values
Description: Growth inhibition of yeast strains with defined genetic alterations is measured as a screen for potential anti-cancer activity. Selected strains with alterations in DNA damage repair or cell cycle control were exposed to compounds and growth inhibition was measured relative to vehicle treated controls. The strain used in this assay is rad14

SMILES | growth inhibition (at 1.2 µM) | growth inhibition (at 3.7 µM) | growth inhibition (at 11.0 µM) | growth inhibition (at 33.0 µM) | growth inhibition (at 100.0 µM)
O=C(O)c1cccc(-c2c3ccc(=O)cc-3oc3cc(O)ccc23)c1 | -29% | -20% | 2% | 71% (active) | 95% (active)
S=C(N/N=C/c1ccccn1)Nc1ccc(Cl)cc1 | -3% | 0% | 0% | 27% | 80% (active)
CC(C)NC(=O)OCc1c(COC(=O)NC(C)C)c(-c2ccc(Cl)c(Cl)c2)n2c1CCC2 | -33% | -26% | -30% | 10% | 84% (active)
COC(=O)c1ccc(NCC2=CC(=O)C=CC2=O)cc1O | 33% | 61% | 98% (active) | 98% (active) | 92% (active)
CC(C)c1ccccc1NC(=O)/C(Cl)=C(\Cl)C(=O)O | 2% | 2% | 4% | 6% | 93% (active)
CC(C)C1=CC2=C[C@H](O)[C@H]3C(C)(C)CCC[C@]3(C)C2=C(O)C1=O | 6% | 23% | 100% (active) | 99% (active) | 95% (active)
CCCCc1cc(O)ccc1O | 2% | 3% | 18% | 31% | 35%
Cc1nc(-c2ccccc2)c(-c2ccccc2)s1 | 9% | 10% | 7% | 84% (active) | 97% (active)
